According to PubChem BioAssay AID602281 (The Scripps Research Institute Molecular Screening Center, 2012):
Out of some 360,000 compounds screened, about 2,900 (0.81%) were called active. The sample holds actives, similar compounds and a random draw of the others, so the mix is not that of the screen.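 How the source made its calls: active means inhibition above the mean inhibition across every tested compound plus 3 SD (cut at about 22% in these data); inactive means the rest.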

What follows are compounds tested against Perilipin-5 (Homo sapiens) + 1-acylglycerol-3-phosphate O-acyltransferase ABHD5 (Homo sapiens) (UniProt Q00G26+Q8WTS1) (assay: blockers of ABHD5 binding to perilipin-5 – cell lysate, split luciferase complementation, luminescence, primary screen (AID 602281;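 further: 0% = DMSO only wells and the 100% control is not disclosed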)). Conditions: Split G. princeps luciferase complementation, 4 h, at 4 µM, hits give high values.
Sequence of Perilipin-5 (Homo sapiens) + 1-acylglycerol-3-phosphate O-acyltransferase ABHD5 (Homo sapiens) (Q00G26 whole entry, looked up): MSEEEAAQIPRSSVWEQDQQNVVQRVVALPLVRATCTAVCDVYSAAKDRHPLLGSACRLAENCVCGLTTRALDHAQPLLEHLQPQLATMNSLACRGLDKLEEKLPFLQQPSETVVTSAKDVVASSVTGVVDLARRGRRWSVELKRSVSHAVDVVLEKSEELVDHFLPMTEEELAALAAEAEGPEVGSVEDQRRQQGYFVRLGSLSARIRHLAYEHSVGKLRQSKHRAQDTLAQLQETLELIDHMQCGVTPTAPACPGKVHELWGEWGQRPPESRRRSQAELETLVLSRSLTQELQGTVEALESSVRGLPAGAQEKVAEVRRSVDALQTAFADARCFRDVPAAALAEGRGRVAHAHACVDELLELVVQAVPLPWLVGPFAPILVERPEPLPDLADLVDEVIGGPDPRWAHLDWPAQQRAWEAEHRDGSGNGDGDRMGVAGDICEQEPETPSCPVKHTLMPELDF
Sequence of Perilipin-5 (Homo sapiens) + 1-acylglycerol-3-phosphate O-acyltransferase ABHD5 (Homo sapiens) (Q8WTS1 whole entry, looked up): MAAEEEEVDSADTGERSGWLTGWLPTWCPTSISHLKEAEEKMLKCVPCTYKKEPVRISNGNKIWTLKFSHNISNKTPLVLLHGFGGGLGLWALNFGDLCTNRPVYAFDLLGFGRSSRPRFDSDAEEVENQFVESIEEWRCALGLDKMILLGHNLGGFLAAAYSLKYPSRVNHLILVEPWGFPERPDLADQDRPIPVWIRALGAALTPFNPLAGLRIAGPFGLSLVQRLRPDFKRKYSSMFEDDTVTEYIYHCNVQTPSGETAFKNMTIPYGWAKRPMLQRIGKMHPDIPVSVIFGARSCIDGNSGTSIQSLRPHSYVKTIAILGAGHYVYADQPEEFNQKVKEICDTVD

| Compound | inhibition |
| --- | --- |
| O=c1[nH]c(=O)n(CCc2ccc(F)cc2)c(O)c1/C=N/N1CCCCC1 | -2.89% (inactive) |
| Cc1ccc(C)c(NC2=NCCCS2)c1 | 7.47% (inactive) |
| COc1ccccc1N1CCN(C(CNC(=O)Oc2ccccc2)c2cccnc2)CC1 (stereo not given) | 0.85% (inactive) |
| Cc1cccc(N2C(=O)NC(=O)/C(=C\c3cnn(-c4ccccc4)c3)C2=O)c1 | 55.1% (active) |
| CCOC(=O)CNC(=O)N1Cc2cc(N3CCCCC3)ccc2-n2nncc2C1 | 5.92% (inactive) |
| Cc1ccc(S(=O)(=O)N(C)c2ccc(C(=O)NCC3(N(C)C)CCCCC3)cc2)cc1 | 0.68% (inactive) |
| N#Cc1ccc(Cn2cc(C(=O)c3ccco3)c3ccccc32)cc1 | 5.75% (inactive) |
| Cc1ccc(-c2cc(C(=O)N3CCC4(CC3)OCCO4)no2)cc1 | -2.79% (inactive) |
| Cc1ccc(Cn2c(C)c3cnn(CC(=O)N4CCC5(CC4)OCCO5)c(=O)c3c2C)cc1 | 9.7% (inactive) |
| CCc1nnc(NS(=O)(=O)c2ccc(N=Cc3c(O)n(-c4ccccc4)c(=O)[nH]c3=O)cc2)s1 | 24.9% (active) |
| O=C(COC(=O)c1ccccc1)Nc1ccc(Cl)cc1C(=O)c1ccccc1 | 7.59% (inactive) |
| COc1ccc(CN2C(=O)NC(=O)/C(=C\c3ccc(OC)c(OC)c3OC)C2=O)cc1 | 23.3% (active) |
| CCOC(=O)[C@]12Cc3ccccc3[C@H]1N(C1CCCCC1)C(=O)c1cc(OC)ccc12 | 39.6% (active) |
| COc1ccc(N=Cc2c(O)n(C)c(=O)[nH]c2=O)cc1 | -7.01% (inactive) |
| CCOC(=O)[C@]12Cc3cc(OC)ccc3[C@H]1N(C(C)C)C(=O)c1ccccc12 | 14.9% (inactive) |
| C=CCN1C(=O)C2(C(C(=O)OCC)=C(N)Oc3c2c(=O)oc2ccccc32)c2ccccc21 (stereo not given) | -7.25% (inactive) |
| CC1CCC(N(C)C2CCN(C)CC2)CC1 (stereo not given) | -5.21% (inactive) |
| CC(C)N(CC#CCC1(O)c2ccccc2-c2ccccc21)C(C)C | 3.81% (inactive) |
| C=CCN1C(=O)NC(=O)/C(=C/c2ccc(OCC(=O)Nc3ccc(C)cc3)cc2)C1=O | 15.7% (inactive) |
| Cc1ccc(N2C(=O)NC(=O)C(CCc3ccncc3)(Cc3cccc(Cl)c3Cl)C2=O)cc1 (stereo not given) | -2.62% (inactive) |
| O=c1[nH]c(=O)n(-c2ccc(F)cc2)c(O)c1C=NCCN1CCCCC1 | -4.1% (inactive) |
| CN(C)CC1Oc2ccccc2OC1(O)c1ccccc1 (stereo not given) | 46.5% (active) |
| CCc1cccc2c(C#N)cn(CC(=O)N3CCOCC3)c12 | 1.5% (inactive) |
| CCC(=O)CC(c1ccc([N+](=O)[O-])cc1)c1c(O)c2ccccc2oc1=O (stereo not given) | 5.29% (inactive) |
| CCN1CC2C3CCC(C)(O3)C2C1 (stereo not given) | 4.06% (inactive) |
